Reference: PubChem BioAssay AID1259343 (VanderVen Lab, College of Veterinary Medicine, Cornell …, 2017)
Hit rate of the full screen: of about 6,200 compounds, about 2,900 (47%) were called active. The set was probably picked from earlier hits. Some of the results follow. Unmarked numbers belong to inactive results. Cut-off read from the data, not from the text of the source: active = inhibition above about 50%; inactive = the rest.

Assay: Mycobacterium tuberculosis growth inhibition, primary screen (AID 1259343)
Conditions: inhibition: at 10 µM, hits give high values; outcome: 10 uM

Compound | inhibition
CC(C)(C)c1ccc(C(=O)Nc2nnc(-c3cccnc3)o2)cc1 | 97.4% (active)
CSc1ccc(C=CC(=O)c2ccc3c(c2)OCCO3)cc1 | -10.1%
CCc1ccc(C(=O)NCc2cccc(C(=O)Nc3ccncc3)c2)o1 | 51.8% (active)
Cc1ccc(S(=O)(=O)NC(c2cccs2)C2CC2)cc1C (centres undefined) | 37.1%
O=C(COc1ccc(F)cc1)NCc1csc(Br)c1 | -34.9%
O=[N+]([O-])c1ccc(C=Nn2cnn(Cc3ccccc3Cl)c2=S)o1 | 43.5%
CN=c1scc(-c2ccc(F)cc2)n1N=Cc1cccc(C(F)(F)F)c1 | -44.1%
FC(F)(F)c1nnc2n1Nc1nc3ccccc3nc1S2 | 100% (active)
O=c1cc(CSc2nc3ncc(Cl)cc3[nH]2)nc2ccc(Br)cn12 | 101% (active)
COc1ccc(-n2cc(CNCc3ccc4c(c3)OCO4)c(-c3ccccc3Cl)n2)cc1 | 61.7% (active)
O=[N+]([O-])c1ccc(Cl)cc1NN=C1C2CC3CC1CC(O)(C3)C2 | 47.3%
CC1(C)CN=c2s/c(=C\c3ccc(Cl)cc3)c(=O)n2C1 | 31.2%
CCCOc1ccc2c(c1)OCC(C(=O)Nc1cnn(C)c1)=C2 | -4.68%
CCOC(=O)C(C#N)=CNc1nc2c(s1)CC(C)CC2 (centres undefined) | 23.7%
O=C(OC1CCc2[nH]c3ncccc3c2C1)c1ccccc1 (centres undefined) | -5.27%
CC(Nc1nccc(C(F)(F)F)n1)c1ccc(C#N)cc1 (centres undefined) | 22.5%
CCN(C(=O)c1ccc2c(=O)n(CC)c(=O)[nH]c2c1)c1ccccc1C | -22.1%
CN(Cc1ccc2nonc2c1)c1nccc(CCC(F)(F)F)n1 | 31.6%
CCc1cccc(N2CCC(NC(=O)Nc3nccs3)CC2)c1 | 51.4% (active)
O=S(=O)(Nc1ccc(F)c(F)c1)c1cc(Cl)ccc1Cl | 95.3% (active)
COc1ccc(-c2nc(-c3ccccc3F)cs2)cc1OC | 12.5%
CCC(O)c1ccc(OCCCC(C)(C)C#N)cc1 (centres undefined) | 90.6% (active)
Cc1ccc(/C=C/S(=O)(=O)N2CC(C(N)=O)c3ccccc32)cc1 (centres undefined) | -0.07%

Compound | inhibition
O=S(=O)(Nc1ccc(Br)cc1Cl)c1ccc(F)cc1 | 50.5% (active)
CCc1ccc(S(=O)(=O)Nc2cccc(-c3nc4cccnc4s3)c2C)s1 | 62.5% (active)
COc1cccc(C2CC2C(=O)Nc2cnc(C3CC3)nc2)c1 (centres undefined) | 37.3%
c1ccc(Sc2c(-c3ccccc3)nc3ncccn23)cc1 | inactive
Cc1c(C(=O)NCc2ccccc2C(F)(F)F)sc(=O)n1Cc1ccccc1F | 21%
COc1ccc(OCc2nc(C#N)c(N3CCCC3)o2)cc1 | -23.3%
COC(=O)c1cc(-c2ccc(C)cc2)on1 | 88.9% (active)
NC(=O)CSc1nccc2c(OCc3ccc(F)cc3)cccc12 | 77.4% (active)
c1ccc(CC(Cc2ccccc2)=NNc2nncc3ccccc23)cc1 | 9.04%
CCC(=NNc1ccnc2cc(Cl)ccc12)c1ccccc1 | 93.9% (active)
Cc1oc(-c2cc3c(cc2Cl)OCO3)nc1CN1CCCC1c1ccc(F)cc1 (centres undefined) | 19.7%
COc1ccccc1C(=O)Nc1ccc2c(c1)CN(Cc1c[nH]c3ccccc13)CC2 | 45.8%
CC(C)C(C)CNC(=O)N1CCN(c2ccc(Cl)cn2)CC1 (centres undefined) | 63.1% (active)
CCN(CCNC(=O)NCC1CCCC1)C(=O)OC(C)(C)C | 47.4%
CCCCCc1ccc(NC(=O)CCN2CCSC2=O)cc1 | 99% (active)
COc1ccc2cc(C3CN(Cc4noc(C5CC5)n4)CCO3)ccc2c1 (centres undefined) | 23.6%
O=C(O)c1ccc(OS(=O)(=O)c2ccc(Cl)c(Cl)c2)cc1 | 35.4%
C=CCOc1ccc(-c2ccc(C#N)cc2)cc1 | -10.6%
CN=c1scc(-c2ccc(F)cc2)n1N=Cc1ccccc1Br | -41.8%
CC(C)Cn1ccnc1NC(=O)c1cccc(C(F)(F)F)c1 | 52.5% (active)
Cc1ccccc1N=C1NC(=O)C(Cc2ccccc2[N+](=O)[O-])S1 (centres undefined) | 56.7% (active)
CN(C)c1ccc(/C=C/C(=O)N(C)C2C3CC4CC(C3)CC2C4)cc1 (centres undefined) | 8.71%
COCc1ccc(CN2CCC(C(=O)Nc3cccc(-c4cccc(Cl)c4)c3)CC2)o1 | 62.3% (active)

Compound | inhibition
c1ccc(N2CCCC2)c(CNc2nc3ccccc3o2)c1 | 34.1%
CC(=O)Nc1cccc2c1NCCC2 | -0.59%
COc1cc(S(=O)(=O)N2CCN(c3ccccc3C)CC2)ccc1Cl | 12.3%
CNS(=O)(=O)Cc1ccc(CNc2ccc(C(F)(F)F)cn2)cc1 | 50.3% (active)
CCCOC(=O)c1ccc(NC(=O)c2cc(CCC)[nH]n2)cc1 | 65% (active)
CN(CC(O)c1ccccc1F)C(c1ccccc1)c1ccccc1 (centres undefined) | -46%
O=C1CC(Nc2ccc3c(c2)OCCCO3)C(=O)N1CCc1ccccc1F (centres undefined) | 53.9% (active)
Cc1noc(C)c1CCC(=O)Nc1ccc2oc3ccccc3c2c1 | 25.6%
COc1ccc(N(CC(F)(F)F)C(=O)CCl)cc1 | 84.1% (active)
CN(Cc1cnn(-c2ccc(F)cc2)c1)c1nncc(-c2ccccc2)n1 | inactive
O=[N+]([O-])c1ccc(C=NNc2ccc(Cl)cc2)o1 | -17.5%
CC(C)c1cc(C(=O)NC2CCN(c3cccc(F)c3)CC2)n[nH]1 | 41.4%
NC(=S)NN=Cc1ccc(-c2ccc(SC(F)F)cc2)o1 | 103% (active)
Brc1ccc2c(c1)C1CC(c3cccs3)=NN1C(c1cccnc1)O2 (centres undefined) | 97.9% (active)
CCn1cnnc1CN(C)c1ccc(-c2nc(-c3ccccc3F)no2)cn1 | 7.76%
O=C(NCc1ccc(OC(F)F)cc1)c1cnccn1 | 85.3% (active)
Cc1nc(NC(=O)c2cccc(Br)c2)oc1C | 94.3% (active)
Cc1csc2nc(O)c(C(=O)NCCc3ccccc3)c(=O)n12 | 82.8% (active)
CCCc1nc(C(=O)Nc2ccc(NC(=O)CC)c(Cl)c2)cs1 | 54% (active)
CC(C)OCCCNC(=O)Cc1cc(-c2cc3ccccc3o2)on1 | 90.9% (active)
O=S(=O)(/C=C/C=C/Sc1ccccc1)c1ccccc1 | 90.4% (active)
Cc1ccc(NC(=O)CNC(=O)c2ccccc2)cc1C | -8.08%
Cc1ccc(-c2ccc(SCC(N)=O)nn2)cc1C | 37.8%
